Results from PubChem BioAssay AID1159580 (chemical genetic matrix, 2015).
The campaign covered roughly 5,500 compounds. About 2,000 (36%) were called active. About 18% were inconclusive and are not listed. Cut-off read from the data, not from the text of the source: active = normalized growth mostly below about 0.91 (no sharp cut-off); inconclusive = no clear call, values can overlap the other calls; inactive = mostly above about 0.92. The list shows a part of the results.

Assay: chemical genetic growth profiling, strain panel (AID 1159580);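 note: tested at 20 µM; growth read once vehicle control cultures reached saturation at 30 °C; 1 = growth at the plate median or of vehicle wells; lower values mean less growth of the strain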
Conditions: growth OD

Measured: normalized growth

CCOC(=O)/C=C(\C)OP(=O)(OC)OC
inactive: S. cerevisiae deletion strains, locus YAL013W, strain DEP1, stronger effect = lower value 0.973 | S. cerevisiae deletion strains, locus YBR021W, strain FUR4, stronger effect = lower value 1.02 | S. cerevisiae deletion strains, locus YBR229C, strain ROT2, stronger effect = lower value 0.948 | S. cerevisiae deletion strains, locus YCL029C, strain bik1, stronger effect = lower value 0.989 | S. cerevisiae deletion strains, locus YDL035C, strain GPR1, stronger effect = lower value 0.981 | S. cerevisiae deletion strains, locus YDL074C, strain BRE1, stronger effect = lower value 0.937 | S. cerevisiae deletion strains, locus YDL101C, strain DUN1, stronger effect = lower value 0.967 | S. cerevisiae deletion strains, locus YDL134C, strain PPH21, stronger effect = lower value 0.989 | S. cerevisiae deletion strains, locus YDL185W, strain tfp1, stronger effect = lower value 0.983 | S. cerevisiae deletion strains, locus YDL192W, strain arf1, stronger effect = lower value 0.992 | S. cerevisiae deletion strains, locus YDR101C, strain arx1, stronger effect = lower value 1 | S. cerevisiae deletion strains, locus YDR150W, strain NUM1, stronger effect = lower value 0.989 | S. cerevisiae deletion strains, locus YDR162C, strain NBP2, stronger effect = lower value 0.982 | S. cerevisiae deletion strains, locus YDR318W, strain mcm21, stronger effect = lower value 0.987 | S. cerevisiae deletion strains, locus YDR388W, stronger effect = lower value 1.01 | S. cerevisiae deletion strains, locus YDR502C, strain sam2, stronger effect = lower value 0.996 | S. cerevisiae deletion strains, locus YEL061C, strain CIN8, stronger effect = lower value 0.99 | S. cerevisiae deletion strains, locus YER110C, stronger effect = lower value 0.992 | S. cerevisiae deletion strains, locus YER155C, strain BEM2, stronger effect = lower value 0.984 | S. cerevisiae deletion strains, locus YER167W, strain BCK2, stronger effect = lower value 0.988 | S. cerevisiae deletion strains, locus YGL078C, strain dbp3, stronger effect = lower value 1.01 | S. cerevisiae deletion strains, locus YGL086W, strain mad1, stronger effect = lower value 0.993 | S. cerevisiae deletion strains, locus YGL248W, strain PDE1, stronger effect = lower value 0.977 | S. cerevisiae deletion strains, locus YGR078C, strain PAC10, stronger effect = lower value 0.983 | S. cerevisiae deletion strains, locus YGR135W, strain pre9, stronger effect = lower value 0.988 | S. cerevisiae deletion strains, locus YGR229C, strain SMI1, stronger effect = lower value 0.984 | S. cerevisiae deletion strains, locus YGR252W, strain gcn5, stronger effect = lower value 0.998 | S. cerevisiae deletion strains, locus YHR030C, strain SLT2, stronger effect = lower value 0.99 | S. cerevisiae deletion strains, locus YHR079C, strain IRE1 (second series), stronger effect = lower value 1 | S. cerevisiae deletion strains, locus YHR094C, strain hxt1, stronger effect = lower value 1.01 | S. cerevisiae deletion strains, locus YHR129C, strain ARP1, stronger effect = lower value 0.974 | S. cerevisiae deletion strains, locus YHR200W, strain rpn10, stronger effect = lower value 0.994 | S. cerevisiae deletion strains, locus YIL066C, strain RNR3, stronger effect = lower value 0.985 | S. cerevisiae deletion strains, locus YIL073C, strain SPO22, stronger effect = lower value 1.03 | S. cerevisiae deletion strains, locus YIL125W, strain kgd1, stronger effect = lower value 0.993 | S. cerevisiae deletion strains, locus YIR030C, strain dcg1, stronger effect = lower value 0.996 | S. cerevisiae deletion strains, locus YJL095W, strain BCK1, stronger effect = lower value 0.994 | S. cerevisiae deletion strains, locus YJL134W, strain LCB3, stronger effect = lower value 0.987 | S. cerevisiae deletion strains, locus YJL168C, strain set2, stronger effect = lower value 0.991 | S. cerevisiae deletion strains, locus YJL187C, strain SWE1 (second series), stronger effect = lower value 0.983 | S. cerevisiae deletion strains, locus YJR043C, strain POL32, stronger effect = lower value 0.985 | S. cerevisiae deletion strains, locus YJR075W, strain HOC1, stronger effect = lower value 0.983 | S. cerevisiae deletion strains, locus YKL009W, strain mrt4, stronger effect = lower value 0.947 | S. cerevisiae deletion strains, locus YKL068W, stronger effect = lower value 0.998 | S. cerevisiae deletion strains, locus YKL085W, strain MDH1 (second series), stronger effect = lower value 0.989 | S. cerevisiae deletion strains, locus YKL085W, strain MDH1, stronger effect = lower value 0.989 | S. cerevisiae deletion strains, locus YKL190W, strain CNB1, stronger effect = lower value 0.995 | S. cerevisiae deletion strains, locus YKR001C, strain vps1, stronger effect = lower value 1 | S. cerevisiae deletion strains, locus YLR039C, strain RIC1, stronger effect = lower value 0.976 | S. cerevisiae deletion strains, locus YLR058C, strain SHM2, stronger effect = lower value 0.981 | S. cerevisiae deletion strains, locus YLR102C, strain apc9, stronger effect = lower value 0.993 | S. cerevisiae deletion strains, locus YLR262C, strain YPT6, stronger effect = lower value 0.977 | S. cerevisiae deletion strains, locus YLR268W, strain sec22, stronger effect = lower value 0.998 | S. cerevisiae deletion strains, locus YLR330W, strain CHS5, stronger effect = lower value 0.986 | S. cerevisiae deletion strains, locus YLR342W, strain FKS1 (second series), stronger effect = lower value 1.02 | S. cerevisiae deletion strains, locus YLR371W, strain rom2, stronger effect = lower value 0.996 | S. cerevisiae deletion strains, locus YLR418C, strain cdc73, stronger effect = lower value 1.01 | S. cerevisiae deletion strains, locus YML016C, strain PPZ1, stronger effect = lower value 0.986 | S. cerevisiae deletion strains, locus YML032C, strain rad52, stronger effect = lower value 1 | S. cerevisiae deletion strains, locus YML124C, strain tub3, stronger effect = lower value 1 | S. cerevisiae deletion strains, locus YMR078C, strain ctf18, stronger effect = lower value 0.999 | S. cerevisiae deletion strains, locus YMR223W, strain ubp8, stronger effect = lower value 0.996 | S. cerevisiae deletion strains, locus YMR263W, strain SAP30, stronger effect = lower value 0.987 | S. cerevisiae deletion strains, locus YMR307W, strain GAS1, stronger effect = lower value 1.04 | S. cerevisiae deletion strains, locus YNL067W, strain RPL9B, stronger effect = lower value 0.982 | S. cerevisiae deletion strains, locus YNL128W, strain TEP1, stronger effect = lower value 0.951 | S. cerevisiae deletion strains, locus YNL153C, strain GIM3, stronger effect = lower value 0.985 | S. cerevisiae deletion strains, locus YNL233W, strain BNI4, stronger effect = lower value 0.997 | S. cerevisiae deletion strains, locus YNL250W, strain rad50, stronger effect = lower value 0.983 | S. cerevisiae deletion strains, locus YNL271C, strain bni1, stronger effect = lower value 1 | S. cerevisiae deletion strains, locus YNL298W, strain CLA4, stronger effect = lower value 1.01 | S. cerevisiae deletion strains, locus YNL307C, strain MCK1, stronger effect = lower value 1.01 | S. cerevisiae deletion strains, locus YNL322C, strain KRE1, stronger effect = lower value 0.977 | S. cerevisiae deletion strains, locus YNR052C, strain pop2, stronger effect = lower value 0.996 | S. cerevisiae deletion strains, locus YOL006C, strain TOP1, stronger effect = lower value 0.926 | S. cerevisiae deletion strains, locus YOL012C, strain htz1 0.854 | S. cerevisiae deletion strains, locus YOL147C, strain pex11, stronger effect = lower value 1.01 | S. cerevisiae deletion strains, locus YOR061W, strain CKA2, stronger effect = lower value 0.961 | S. cerevisiae deletion strains, locus YOR069W, strain VPS5, stronger effect = lower value 0.99 | S. cerevisiae deletion strains, locus YOR136W, strain idh2, stronger effect = lower value 0.993 | S. cerevisiae deletion strains, locus YOR144C, strain elg1, stronger effect = lower value 0.997 | S. cerevisiae deletion strains, locus YOR184W, strain ser1, stronger effect = lower value 1.01 | S. cerevisiae deletion strains, locus YOR316C, strain cot1, stronger effect = lower value 0.981 | S. cerevisiae deletion strains, locus YPL055C, strain LGE1, stronger effect = lower value 0.975 | S. cerevisiae deletion strains, locus YPL241C, strain CIN2, stronger effect = lower value 0.993 | S. cerevisiae deletion strains, locus YPR119W, strain clb2, stronger effect = lower value 1 | S. cerevisiae deletion strains, locus YPR141C, strain kar3, stronger effect = lower value 0.991 | S. cerevisiae deletion strains, locus YPR163C, strain tif3, stronger effect = lower value 1.01 | S. cerevisiae deletion strains, locus YPR167C, strain met16, stronger effect = lower value 0.995 | S. cerevisiae deletion strains, strain wtn01, stronger effect = lower value 1 | S. cerevisiae strains, strain wild type, stronger effect = lower value 0.985
